HEK cytotox: cytotoxic compounds in HEK 293 cells. AID 1345083. Potency, µM (doses to about 115 µM), for inactives: at the highest dose activity change, negative = cytotoxicity, actives largely listed as inhibitors. HEK 293 viability, ATP luminescence (CellTiter-Glo), 48-72 h. hit rate 6.6% among 94,000; note: nearly all actives have a fitted effect of over 60% in size
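HEK 293 cells at 250 cells/well were exposed to compounds by pintool transfer for 48 or 72 hr at 37 degree Celsius, 5% CO2. Viability was read as ATP-coupled luminescence with CellTiter-Glo after 10 min at room temperature.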
3T3 cytotox: cytotoxic compounds in NIH 3T3 cells; hit rate 4.3% among 94,000; NIH 3T3 viability, CellTiter-Glo ATP luminescence, 48-72 h; Potency, µM (doses to about 96.7 µM), without a hit: at the highest dose activity change, negative = cytotoxicity, hits mostly inhibitors; note: nearly all actives have a fitted effect of over 55% in size
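First NIH 3T3 cells are plated at 400 cells/well; next compound is pinned in; then plates incubate 48 or 72 hr at 37 °C; finally CellTiter-Glo is added and luminescence read after 10 min.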
hNpr1 antagonist: antagonists of human natriuretic peptide receptor Npr1. P16066. HEK293 hNpr1 GloSensor cGMP, ANP-stimulated luminescence. Potency, µM (top dose mostly 46.3 µM), without a hit: at the highest dose activity change, negative = inhibition, most hits filed as inhibitors. hit rate 1.6% among 76,000; calls by dose curve; note: nearly all actives have a fitted effect of over 60% in size
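HEK293 cells stably expressing human Npr1 and cGMP GloSensor pGS-40F, loaded 2 h with 2% GloSensor reagent, given compound 30 min at room temperature. Luminescence read before and 20 min after 0.1 nM hNppA.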
Luciferase inh: inhibitors of firefly (Photinus pyralis) luciferase; P08659; purified P. pyralis luciferase, luminescence, biochemical; Potency, µM (highest dose often 115 µM), most hits filed as inhibitors; hit rate 2.5% among 76,000; note: nearly all actives have a fitted effect of over 65% in size
Target sequence (P08659 whole entry, looked up): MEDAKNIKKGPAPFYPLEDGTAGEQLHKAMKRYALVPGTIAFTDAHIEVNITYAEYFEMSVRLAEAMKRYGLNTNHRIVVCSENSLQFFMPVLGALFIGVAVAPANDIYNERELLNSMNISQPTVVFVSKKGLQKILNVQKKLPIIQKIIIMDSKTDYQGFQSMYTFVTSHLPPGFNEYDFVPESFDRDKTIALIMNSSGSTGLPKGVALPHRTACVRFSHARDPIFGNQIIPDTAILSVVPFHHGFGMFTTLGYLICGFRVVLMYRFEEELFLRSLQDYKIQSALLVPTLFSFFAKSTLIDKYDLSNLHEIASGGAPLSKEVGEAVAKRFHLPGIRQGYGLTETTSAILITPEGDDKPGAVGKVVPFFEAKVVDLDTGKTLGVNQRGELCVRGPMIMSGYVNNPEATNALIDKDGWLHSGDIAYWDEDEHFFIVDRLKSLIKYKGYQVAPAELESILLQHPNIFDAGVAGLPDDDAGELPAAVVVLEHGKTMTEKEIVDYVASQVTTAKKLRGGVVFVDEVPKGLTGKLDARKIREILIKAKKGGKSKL
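Luminescence read by CCD imaging after purified firefly luciferase (10nM final) was added to substrate buffer holding 10uM D-luciferin and 10uM ATP, pH 7.5, pre-dosed with compound.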
* hit, by the source's call; i = inactive; ? = inconclusive; · = no result given; ! = repeats disagree; [ ] = remark or other dose. Most compounds without a hit are left out; they make up all but 11% or so of the library. Unless noted, calls come from the whole dose curve; as a rule, active = well fitted curve in the direction sought with a large enough effect; inconclusive = small, poorly fitted or top-dose-only effect, or another doubt; inactive = no such curve, though single readings can be large; an effect the other way counts as inactive or inconclusive. % is set by controls: 0 for no effect and ±100 for the full control effect; potency is the fitted concentration of half-maximal effect.

SMILES	HEK cytotox	3T3 cytotox	hNpr1 antagonist	Luciferase inh
Cc1cc(C)c(CNC(=O)c2cc(-c3cccc4[nH]ccc34)cc3ncn(C)c23)c(=O)[nH]1	?	?	-3%[70.6 µM]	i
CN(C)C(=O)C1CCN(Cc2ccccc2-c2cccnc2)CC1	-7%[172 µM]	-5%[138 µM]	·	·
CC1=C[C@@H](CN(C)CCO)[C@H](C(C)C)C[C@H]1Cc1nnc(-c2ccccc2)o1	?	?	-2%[70.6 µM]	i
COc1ncc(CN2CCc3c(n(Cc4cccnc4)n(-c4ccccc4)c3=O)C2)cn1	-22%[172 µM]	?	-2%[70.6 µM]	i
Cc1nn(-c2ccccc2)c2c1C(C)N(CC1CN([S+](C)(=O)[O-])C1)C2=O (stereo not given)	-19%	-19%	·	·
O=C(c1cccs1)N1CCCC(n2cc(-c3nc(-c4ccccc4)no3)nn2)C1 (stereo not given)	?	?	?	35µM*
Cc1cc(C)c(CNC(=O)c2cc(-c3ccccc3O)cc3c2OCCN3C(C)C)c(=O)[nH]1	?	?	-12%	i
COc1ccc(CN2CC(c3ncc4c(-c5ccccc5)nccn34)C2)cc1O	?	89µM*	-25%[70.6 µM]	i
Cc1cc(CNC(=O)c2cc(-c3ccccc3)cc3c2OCCN3C)no1	100µM*	?	3%[70.6 µM]	i
COc1ccc(C(=O)N(CC2CC2)CC2CN(C(=O)Nc3ccccc3)CCO2)cc1OC (stereo not given)	28µM*	?	1%	i
Cc1nn(-c2ccccc2)c2c1C(C(C)C)N(C1CCN(C(=O)c3ccc(F)cc3)C1)C2=O (stereo not given)	45µM*	?	·	·
CCNC(=O)N1CC(Oc2cccc(-c3nc(-c4ccccc4)no3)c2)C1	35µM*	?	4%	i
COc1cccc(C(=O)Nc2cnc(-c3ccccc3)nc2)c1	?	-22%	-29%	i
CNC(=O)c1cc(C2CC2)nc2onc(C3CCN(C(=O)c4ccccn4)C3)c12 (stereo not given)	-14%	-23%	·	·
O=C(c1ccc(F)cc1)N1CCc2nc(-c3ccccc3)nc(-c3ccc(Cl)cc3)c2C1	?	?	1%	i
COCCOc1ccc2c(n1)CCN(C(=O)c1cccc(OC)c1)C2	-16%	-23%	0%	i
CN1C[C@@H](NC(=O)c2ccccc2)C[C@H]1c1nc(-c2ccc3c(c2)OCO3)no1	79µM*	?	-5%[70.6 µM]	i
c1ccc(NCC2CN(Cc3ccccn3)CC23CN(c2ccccc2)C3)cc1 (stereo not given)	79µM*	?	-1%[70.6 µM]	i
CC(=O)NC1CCN(c2ccnc3ccnn23)C1 (stereo not given)	-11%[172 µM]	-10%[138 µM]	·	·
O=C(Cc1cccc(Cl)c1)N1CCC2(CC1)N(c1ccccc1)C(=O)CS2(=O)=O	-11%	-14%	7%	i
CC1(C)[C@H](Cc2cc(COc3ccccc3)on2)C[C@@H]1NC(=O)Cc1ccccc1	56µM*	56µM*	?	i
O=C(C1CCCN(c2nccc(Nc3ccccc3F)n2)C1)N1CCOCC1 (stereo not given)	?	-26%	·	·
c1cc(CNC[C@H]2Cn3cc(-c4ccc5c(c4)OCCCO5)nc3CO2)ccn1	-18%[172 µM]	-20%[138 µM]	-2%[70.6 µM]	45µM*
COc1ccc(-c2cc(C(=O)NCc3cccc(C(F)(F)F)c3)c3cnn(C)c3n2)cc1	35µM*	32µM*	·	·
O=C(c1ccccc1)N1CCN(CCCn2nc3n(c2=O)CCCC3)CC1	-1%	-5%	·	·
SMILES	HEK cytotox	3T3 cytotox	hNpr1 antagonist	Luciferase inh
COc1cccc(CCC(=O)N2CCC(c3nc(C4CCOCC4)no3)C2)c1 (stereo not given)	?	-26%	-1%	i
Cc1nn2c(c1-c1ccccc1OCc1ccccc1)N(Cc1ccc(OCC(=O)O)cc1)CCC2	-14%	25µM*	0%	i
Cn1ccc2c(C(=O)NCCc3cnc[nH]3)nc(-c3cccc(C(F)(F)F)c3)cc21	40µM*	35µM*	-6%[70.6 µM]	i
COc1ccccc1C(=O)NC[C@H]1Cn2c(-c3ccc(Cl)cc3)cnc2CO1	13µM*	10µM*	?	i
NCc1ccccc1-c1cnc2ccccc2c1	?	100µM*	·	·
COc1ccc(-c2cn3cc(C(=O)N4CCCC4)nc3c(=O)n2CC2CC2)c(F)c1	32µM*	32µM*	-25%	i
O=c1cc(-c2ccccn2)oc2c(NCc3ccc(F)cc3)nccc12	?	-19%[138 µM]	0%[70.6 µM]	i
COc1ccccc1CN1CC[C@H](c2nnc(Cc3c[nH]c4ccccc34)o2)C1	89µM*	?	-1%[70.6 µM]	i
Cc1ccccc1Oc1c(CCC(=O)N2CCSCC2)c(C)nn1-c1ccc(F)cc1	?	?	-25%	i
CC[C@H]1CN(C(=O)Nc2cccc(C(F)(F)F)c2)CC[C@H]1CC(=O)Nc1ccccc1	50µM*	?	-8%[70.6 µM]	i
COc1ccccc1Nc1cnc2ccc(-c3ccc(F)cc3)nn12	71µM*	?	-10%[70.6 µM]	i
O=C(Nc1ccc2c(N3CCOCC3)ncnc2c1)c1cccc(Br)c1	63µM*	?	-16%	i
Cc1ccc(-c2ccccc2CN2CCC(C(=O)NCC(F)(F)F)CC2)cc1Cl	50µM*	?	·	·
COc1ccccc1CN1CCCn2nc(C)c(-c3ccccc3[S+](C)(=O)[O-])c21	45µM*	35µM*	-19%[70.6 µM]	i
O=C(N[C@H]1CCN2C(=O)c3cc(-c4ccccc4)ccc3NC(=O)[C@H]12)c1cccc(F)c1	89µM*	?	-18%[70.6 µM]	?
COc1ncccc1-c1cnc2n[nH]c(-c3ccccc3)c2n1	71µM*	50µM*	-17%[70.6 µM]	i
C[S+](=O)([O-])NC1CCN(c2ccnc3ccnn23)CC1	-2%[172 µM]	-12%[138 µM]	·	·
Cc1ccc(NC(=O)COc2cccc(-c3nnc4n3CCCC4)c2)cc1	-10%	-20%	4%	i
Cc1cc2cc(-c3c(C)noc3C)nc(NC3CC3)c2o1	?	?	2%[70.6 µM]	i
Cc1nc(CN2C(=O)OC3(CCN(C(=O)Cc4ccccn4)CC3)C2(C)c2ccccc2)cs1 (stereo not given)	-18%	?	-7%	i
COc1cccc(-c2cc3c(=O)n(CCNC(=O)Cc4ccc(F)cc4)ccn3n2)c1	-10%	-10%	?	7.9µM*
C[S+](=O)([O-])NCCNC(=O)c1ccc(-c2cncnc2)cc1	4%[172 µM]	i	·	·
CCCS(=O)(=O)N1CC(CNC(C)=O)C2(CCCCC2)C1 (stereo not given)	-10%	-15%	·	·
Oc1ccc(-c2nc(C3CC3)nc3c2CN(Cc2ccc(C(F)(F)F)cc2)CC3)cc1	89µM*	?	-2%	i
O=C(Nc1ccc(-c2cccc(F)c2)cc1)C1CCCN1Cc1cnc[nH]1 (stereo not given)	-62%	?	-16%	?
COc1ccc(NC(=O)N2Cc3[nH]cnc3C[C@H]2c2nc(-c3ccccc3)no2)cc1	?	32µM*	-21%[70.6 µM]	40µM*
CCN1CCN(C(=O)c2ccc3oc(-c4cccnc4)nc3c2)CC1	i	-1%	·	·
